Reference: PubChem BioAssay
The source made the active and inactive calls.

Assay: basal 3T3-L1 adipocyte mitochondrial potential changes, profiling panel, cell-based, JC-1 fluorescence, 3T3-L1 adipocytes, 24 h, 100 nL compound (AID 1168)
Details: JC-1 mitochondrial fluorescence, higher = more signal, called active from +8 up or from −8 down
Note: test concentration not given here.

Structure (SMILES)	z-score
COCC(=C=CC[C@@H](O)c1cccc(OCCO)c1)CCO	0.176 (inactive)
Cc1ccc(S[C@]2(C(=O)NC(C)C)CC(=O)N(C(C)C)[C@@H]2c2ccc(CO)cc2I)cc1	0.389 (inactive)
O=C1O[C@H](c2ccccc2)[C@H](c2ccccc2)N2[C@H]1[C@@H](C(=O)N1CCCCCCC1)[C@]1(C(=O)Nc3ccc(C#CC4(O)CCCCCC4)cc31)[C@H]2c1ccc(O)cc1	0.212 (inactive)

Assay: basal RPMI8226 mitochondrial membrane potential changes, profiling panel, cell-based, JC-1 fluorescence, 24 h, 100 nL compound (AID 1169)
Details: RPMI8226 myeloma, JC-1 mitochondrial potential fluorescence, higher = more signal

Structure (SMILES)	z-score
COCC(=C=CC[C@H](O)c1cccc(OCCO)c1)C[C@H](O)COCc1ccccc1	0.191
C=CCOC(=O)[C@H]1[C@@H]2C(=O)O[C@@H](c3ccccc3)[C@@H](c3ccccc3)N2[C@@H](c2ccc(OCCOC(=O)[C@H]3C[C@H]4C(=O)N[C@@H](CCCCNC(C)=O)C(=O)N4[C@H]3c3cccc(OCCO)c3)cc2)[C@]12C(=O)Nc1ccc(I)cc12	-0.676
Cc1c(NC(=O)/C(C#N)=C/c2ccccc2Cl)c(=O)n(-c2ccccc2)n1C	-0.0416
C=C(C(=O)CC[C@@H](OC(=O)c1ccccc1-c1ccccc1C(=O)O)c1ccccc1OCCO)C(C)C	0.0612
COc1ccc([Si](C)(C)[C@@H]2[C@@H](CC(=O)N3Cc4ccccc4C[C@H]3CO)O[C@]3(C(=O)N(Cc4ccc(N5CCC5=O)cc4)c4ccccc43)[C@H]2C)cc1	-0.553
C=C[C@@H](OC)[C@H](OC(=O)Nc1ccc(OC)cc1)c1ccc(OC)c(O)c1	0.616
CCOC(=O)C1=CCC(c2ccco2)N(S(=O)(=O)c2ccc(C)cc2)C1 (stereo not drawn)	0.733
C=CCNC(=O)[C@H]1[C@@H]2C(=O)O[C@@H](c3ccccc3)[C@@H](c3ccccc3)N2[C@@H](c2ccc(OCCO)cc2)[C@]12C(=O)N(C(=O)OCCOC)c1ccc(C#Cc3ccc(OC)cc3)cc12	-0.904
CN1C=C(C(=O)OCCS(C)(=O)=O)C(C(=O)OCCS(C)(=O)=O)=CC(c2ccc(CO)cc2)=CC1c1cccs1 (stereo not drawn)	-0.627
COC(=O)C1N=C(c2ccc(OCCCO)cc2)N(c2ccccc2)O1 (stereo not drawn)	-0.44
CC(C)N1CC=CC23O[C@@H]4/C=C\CCCOC(=O)C4[C@H]2C(=O)N(CCCCCCO)[C@@H]3C1=O (stereo partly drawn)	-0.659
COc1cc(NN2C(C(O)C3CCCCC3)C=CC3C(=O)N(c4ccccc4)C(=O)C32)cc(OC)c1OC (stereo not drawn)	-0.741
O=C(NCC(O)CO)[C@@]1(CCS(=O)(=O)c2ccccc2)COC(c2ccc(OCCCO)cc2)=N1 (stereo partly drawn)	0.747
NCCCCCNC(=O)[C@@H]1C[C@@H]2C(=O)N3CCC[C@H]3C(=O)N2[C@@H]1c1ccc(O)cc1	-0.175
CCCNC(=O)[C@@]1(Sc2ccc(C)cc2)CC(=O)N(C2CCCCC2)[C@@H]1c1ccc(CO)cc1I	-0.503
COC(=O)C1=CC(CCCO)=CC(C)N(Cc2cccc(OC(F)(F)F)c2)C=C1C(=O)OC (stereo not drawn)	-0.0402
C=CCC(OC(C)=O)[C@@H]1[C@@H](N(Cc2ccc(-c3ccccc3)cc2)C(=O)c2ccc(C)cc2)c2cc(OCCCO)ccc2N1C(=O)Cc1ccc2ccccc2c1 (stereo partly drawn)	-0.0998
CCCCCCCCCCC(O)C1C=CC2C(=O)N(c3ccccc3)C(=O)C2N1Nc1ccccc1F (stereo not drawn)	-0.415
CCOC(=O)C[C@H]1[C@H](OC(=O)c2ccc(-c3ccccc3)cc2)[C@@H](NC(=O)Cc2ccc(OC)cc2)c2cc(OCCCO)ccc2N1C(=O)Cc1ccc(OC)cc1	-0.198
Cc1ccccc1C(O)C1C=CC2C(=O)NC(=O)C2N1Nc1ccc(Cl)cc1Cl (stereo not drawn)	-0.153
COCCOC(=O)N1C(=O)[C@@]2(c3cc(C#CCC(C(=O)OC)C(=O)OC)ccc31)[C@H](c1ccc(OCCO)cc1)N1[C@H](c3ccccc3)[C@H](c3ccccc3)OC(=O)[C@H]1[C@@H]2C(=O)Nc1nc2ccccc2s1	-1.01
O=C1C[C@@](C(=O)NCC(F)(F)F)(c2ccc([N+](=O)[O-])cc2)[C@@H](c2ccc(CO)cc2)N1CC12CC3CC(CC(C3)C1)C2	-1.04
CCOC(=O)C[C@H]1[C@H](OC(=O)c2ccccc2-c2ccccc2)[C@@H](NC(=O)c2ccc3ccccc3n2)c2cc(OCCCO)ccc2N1C(=O)c1ccccc1	-0.707
COCCOC(=O)N1C(=O)[C@@]2(c3cc(C#CCNC(N)=O)ccc31)[C@H](c1ccc(O)cc1)N1[C@H](c3ccccc3)[C@H](c3ccccc3)OC(=O)[C@H]1[C@@H]2C(=O)N1CCN(c2ncccn2)CC1	-0.322
C=CC[C@H](OC(=O)Nc1ccc(SC)cc1)c1ccc(OCCO)cc1	-0.309
